According to PubChem BioAssay (NCI):
Compounds without any hit were thinned out: in the full panel of roughly 83,000, 20% have a hit.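 Activity criterion: percent growth below 10, measured after cells in 96-well plates were exposed to a single compound concentration for 48 hours.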 Unmarked numbers belong to inactive results. Activity calls are given as the source filed them.

Key:
Assay in all cases: NCI-60 one-dose screen, 48 h (100 = growth as untreated, 0 = no growth, -100 = all killed)
Conditions in all cases: 10 µM unless noted
NCI-H23 lung = tested on: NCI-H23 lung
NCI-H226 lung = tested on: NCI-H226 lung
NCI-H322M lung = tested on: NCI-H322M lung
HOP-62 NSCLC = tested on: HOP-62 NSCLC
NCI-H460 lung = tested on: NCI-H460 lung
HOP-92 NSCLC = tested on: HOP-92 NSCLC
NCI-H522 lung = tested on: NCI-H522 lung
A549/ATCC NSCLC = tested on: A549/ATCC NSCLC
786-0 renal = tested on: 786-0 renal
COLO 205 colon = tested on: COLO 205 colon

SMILES	growth (NCI-H23 lung)	growth (NCI-H226 lung)	growth (NCI-H322M lung)	growth (HOP-62 NSCLC)	growth (NCI-H460 lung)	growth (HOP-92 NSCLC)	growth (NCI-H522 lung)	growth (A549/ATCC NSCLC)	growth (786-0 renal)	growth (COLO 205 colon)
CC(=O)CSc1ncnc2nc[nH]c12	106%	92.1%	115%	84.8%	98.4%	69.6%	72.8%	87.3%	91.7%	97.6%
C=COC(=O)C(C)(C)C	102%	109%	104%	104%	104%	71.7%	93.7%	105%	96.2%	104%
NC(=S)N/N=C/c1ccc(OC(=O)COc2ccccc2)cn1	28.2%	92%	54%	57.9%	83.5%	63.8%	58%	107%	22%	85.9%
C/C(=N\O)c1ccccn1	104%	98%	101%	102%	103%	95.4%	83.2%	91.2%	101%	108%
CCOC(=O)c1ccc(C(C)(C)C)cc1	102%	101%	101%	107%	109%	117%	105%	102%	104%	108%
CCOC(=O)CO	104%	99.8%	98.2%	104%	106%	95.6%	97%	102%	105%	117%
C=CCc1cc(OC)c(OC)c(OC)c1	95.6%	104%	117%	104%	97.1%	108%	101%	96.2%	108%	108%
CC(=O)Nc1ccc(/C=C2\SC(=S)N(/C=C(\C(C)=O)C(N)=O)C2=O)cc1	97.5%	86.2%	102%	82.5%	99.4%	68.2%	84.2%	84.9%	88.1%	92.1%
NNc1ncccn1	98.4%	109%	105%	101%	112%	111%	84.6%	97.1%	95.7%	117%
COc1ccc2c(Cl)cc(NC(=O)Nc3c(C)cccc3C)nc2c1	96.9%	4.58% (active)	54%	6.88% (active)	31.4%	41.3%	78.1%	43.3%	21%	58.7%
Cc1cc(NC(=O)c2ccccc2)c(Cl)cc1N	98.6%	97.1%	97.7%	96.7%	99.9%	106%	79.5%	99.4%	92.1%	129%
COc1ccc(C(=O)C(=O)c2ccccc2)cc1	94%	91.9%	93.8%	102%	104%	90.7%	97.2%	104%	103%	112%
CCOC(=O)Nc1nccs1	112%	99.6%	99.6%	103%	104%	92.3%	104%	98.3%	100%	104%
CN1CCCN(C(c2ccccc2)c2ccc(Cl)cc2)CC1 (stereo not given)	91.4%	93.9%	100%	94.2%	93%	60.4%	103%	107%	73.3%	103%
C=CCc1cc(OC)c(O)c(OC)c1	105%	93.8%	124%	97.4%	108%	105%	92.2%	83.9%	102%	105%
COc1ccc(Nc2cc(Cl)ccc2C(=O)O)cn1	102%	103%	128%	111%	113%	101%	100%	103%	111%	103%
N#C/C(=C\c1ccc2c(c1)OCO2)c1ccccc1	84%	90.9%	95.1%	67.3%	68.3%	64.5%	52%	71.9%	95.5%	66.5%
CCNc1ccc2ccccc2c1N=Nc1ccc(N=Nc2ccccc2)cc1	99.4%	83.6%	101%	102%	84.7%	98.1%	90.2%	102%	108%	100%
O=c1n(CC2CO2)c(=O)n(CC2CO2)n1CC1CO1 (stereo not given)	55.2%	85.9%	94%	46%	4.78% (active)	48.6%	31.4%	49.4%	36.9%	70.1%
O=C(c1cccc(C(=O)c2ccc3c4c(cccc24)C(=O)N(c2ccccc2)C3=O)c1)c1ccc2c3c(cccc13)C(=O)N(c1ccccc1)C2=O	82.6%	78.6%	113%	101%	104%	85.5%	85%	103%	106%	102%
COc1ccc(Br)c2c1C(=O)CC2	109%	100%	159%	116%	110%	94.5%	43.1%	122%	113%	114%
C=COC(=O)CCOCC(CC)CCCC (stereo not given)	105%	98.7%	98.7%	97.3%	106%	111%	109%	89.6%	91.2%	111%
CC(C)C1CCC(C)C(O)C1 (stereo not given)	110%	102%	105%	95.3%	108%	102%	92.8%	88.7%	105%	111%
O=S(Cc1ccccc1)/C(=C/NC(=S)Nc1cc(Cl)ccc1Cl)c1ccccc1 (stereo not given)	97.1%	101%	93.7%	92.8%	107%	101%	85%	96.8%	102%	109%
CNc1ccccc1C(=O)N/N=C/C=C/c1ccccc1	39.1%	66.7%	30.8%	26.9%	11%	69.3%	-18.1% (active)	30.7%	35.3%	-1.61% (active)
O=C(Nc1cccc(Cl)c1)c1ccc(Cl)cc1Cl	99.4%	94.7%	103%	92.3%	95.1%	95.7%	78.1%	81.1%	88.4%	101%
CCCCCCCCCCCCCCCCCC(=O)NCCNC(=O)CCCCCCCCCCCCCCCCC	95.2%	107%	72.4%	89.8%	98.8%	37.4%	98.7%	94.5%	91.9%	84.5%
NNc1ncnc2nc[nH]c12	85.2%	47.9%	50.5%	40.7%	50.4%	86.9%	-15.7% (active)	31.5%	43.2%	52.5%
C#CC(O)c1ccccc1 (stereo not given)	106%	99.7%	104%	108%	104%	85.9%	102%	101%	95.6%	108%
COc1ccc(C2CC(c3ccccc3)=Nc3ccccc3S2)cc1 (stereo not given)	98%	98.2%	90.3%	98.7%	105%	87.1%	77.6%	111%	98.2%	97.1%
